# Assay results: PubChem BioAssay AID1345085 (National Center for Advancing Translational Sciences (NCATS), 2018)
# Inconclusive results are not listed. Calls of active or inactive are those of the source. The call rests on the fitted dose curve; in most records, active means well fitted cell-killing curve with a large enough effect; inconclusive means small, poorly fitted or top-dose-only effect, or effect the other way; inactive means no such curve, though single readings can be large or run the other way. *1 amine or outer side, *2 acyl side, *3 side chain or, on linkers, in order; H or OH if unused. Where a SMILES comes first, the peptide text is derived from it. Bridges are numbered along the chain shown (N, C = ends). Roman numbers before positions name the chains, in order. [ ]: non-standard residue; d: D form. Actinocin(9to1) = Cc1c2oc3c(C)ccc(C(=O)[*:1])c3nc-2c(C(=O)[*:2])c(N)c1=O; NMeV = CN[C@H](C(=O)O)C(C)C; Sar = CNCC(=O)O
# Test system: CASKI
# Test: Confirmatory qHTS for gynecologic anti-cancer compounds from libraries of approved drugs and bioactive compounds; further: nearly all actives have a fitted effect of over 55% in size
# Details: gynecologic cancer cell panel viability, ATPlite luminescence, 48 h; series mostly up to 57.6 µM
# Source text: National Center for Advancing Translational Sciences [NCATS] Assay Overview: Chemotherapeutic drug responses vary from cancer to cancer and from patient to patient. These variations could be caused by a number of factors including patient genomic background, tumor mutations, tumor heterogeneity, and aspects of drug treatment. Chemotherapeutic drug resistance is also a common issue and can lead to ineffective treatment and patient death. Here we have profiled the cell killing effects of thousands of compounds to characterize the responses in three gynecological cancers, identify cancer-selective compounds, and understand the diversity of responses to these compounds from pan-cancer suppressors to single cell line selective compounds. In this assay, we screened a 7,914 compound drug library that included approved drug and bioactive compounds in six ovarian, three cervical, and two placental cancer cell lines using the ATPlite assay for cell viability. ATPlite is a luminescence based assay reliant on the conversion of a luciferase substrate to light in the presence of ATP. As a cytotoxic compound will suppress growth and decrease the number of cells, the concentration of ATP will decrease, and less light signal will be detected in the well. Hits were selected from the primary screen for follow-up confirmation. For the confirmation screens, the ovarian cancer cell lines included CAOV-3, SK-OV-3, SW 626, ES-2, PA-1, and TOV-21G. The cervical cancer cell lines included HeLa, Ca Ski, and C-33 A. The placental cancer cell lines included JEG-3 and JAR. HEK 293T cells were used as the control cell line to determine the selectivity index. The ATPlite assay was used to determine the IC50 values.
# Assay Protocol Summary: 1,000 cells in 4 uL of media were dispensed into white, solid bottom 1536-well plates using a Multidrop Combi (Thermo Scientific). The Assay plates were incubated for 16 hours at 37 C with 5% CO2 in assay plates, followed by the addition of 23 nL of DMSO or drug dissolved in DMSO. . Each compound was assayed in 11 concentrations (1:3 dilution) from 57.5 uM to 0.977 nM, using the automated Wako 1536 Pin Tool workstation and incubated at 37 C with 5% CO2 48 hours. 4 uL of ATPlite, the ATP monitoring reagent, was then added to the each well of the assay plates using the Multidrop Combi reagent dispenser followed by incubation for 15 minutes at room temperature. The resulting luminescence was measured using the ViewLux plate reader.
# Potency means the concentration at half of the fitted maximal effect.
row,SMILES,Potency
1,Cc1cnc(Nc2ccc(OCCN3CCCC3)cc2)nc1Nc1cccc(S(=O)(=O)NC(C)(C)C)c1,19.3 µM (active)
2,"Cc1c2oc3c(C)ccc(C(=O)N[C@@H]4C(=O)N[C@H](C(C)C)C(=O)N5CCC[C@H]5C(=O)N(C)CC(=O)N(C)[C@@H](C(C)C)C(=O)O[C@@H]4C)c3nc-2c(C(=O)N[C@@H]2C(=O)N[C@H](C(C)C)C(=O)N3CCC[C@H]3C(=O)N(C)CC(=O)N(C)[C@@H](C(C)C)C(=O)O[C@@H]2C)c(N)c1=O (I: T[dV]P[Sar][NMeV] / II: T[dV]P[Sar][NMeV]; ester I:1-I:C, II:1-II:C; linker I:N-II:N via Actinocin(9to1))",0.611 µM (active)
3,Cc1nc(Nc2ncc(C(=O)Nc3c(C)cccc3Cl)s2)cc(N2CCN(CCO)CC2)n1,0.109 µM (active)
4,CNC(=O)c1ccccc1Nc1nc(Nc2ccc(N3CCOCC3)cc2OC)ncc1Cl,6.11 µM (active)
5,Cc1ccc(NC(=O)c2ccc(CN3CCN(C)CC3)cc2)cc1Nc1nccc(-c2cccnc2)n1,inactive
6,C[C@@H](Oc1cc(-c2cnn(C3CCNCC3)c2)cnc1N)c1c(Cl)ccc(F)c1Cl,24.3 µM (active)
7,COC(C)(C)CCn1nc(Nc2c(C)cccc2C)c2cnc(Nc3ccc(OCCN4CCCC4)c(F)c3)nc21,3.43 µM (active)
8,COc1cc2nccc(Oc3ccc(NC(=O)Nc4cc(C)on4)c(Cl)c3)c2cc1OC,27.3 µM (active)
9,C=CC(=O)Nc1cccc(Oc2nc(Nc3ccc(N4CCN(C)CC4)cc3)ncc2Cl)c1,10.9 µM (active)
10,CC(Oc1cc(-n2cnc3ccc(CN4CCN(C)CC4)cc32)sc1C(N)=O)c1ccccc1C(F)(F)F (stereo not given),13.7 µM (active)
11,Cc1ccc(C(=O)Nc2cccc(C(F)(F)F)c2)cc1-c1ccc2nc(NCCN3CCOCC3)ncc2c1,12.2 µM (active)
12,S=c1nc[nH]c2nc[nH]c12,4.85 µM (active)
13,NC(=O)c1cccc2cn(-c3ccc([C@@H]4CCCNC4)cc3)nc12,inactive
14,COc1ccc2c(c1)c(CC(=O)O)c(C)n2C(=O)c1ccc(Cl)cc1,inactive
15,Cc1[nH]c2ccccc2c1CCNCc1ccc(/C=C/C(=O)NO)cc1,0.611 µM (active)
16,Cc1ccc(C(=O)N(CCCN)C(c2oc3cc(Cl)ccc3c(=O)c2Cc2ccccc2)C(C)C)cc1 (stereo not given),27.3 µM (active)
17,O=c1c2ccccc2nc2n1CCc1c-2[nH]c2ccccc12,inactive
18,Fc1cc(-c2cccc3ncc(-c4cnn(C5CCNCC5)c4)nc23)cc(F)c1CN1CCOCC1,34.3 µM (active)
19,Nc1ccc(-c2ccc3ncc4ccc(=O)n(-c5cccc(C(F)(F)F)c5)c4c3c2)cn1,1.93 µM (active)
20,OCc1ccc(-c2ccc(-c3ccc(CO)s3)o2)s1,inactive

row,SMILES,Potency
1,O=C(Nc1cccnc1)N1CCC(Cc2cccc(Oc3ccc(C(F)(F)F)cn3)c2)CC1,12.2 µM (active)
2,Cn1c(=O)c(F)c(Nc2ccc(I)cc2F)c2c(=O)n(CC(O)CO)cnc21 (stereo not given),24.3 µM (active)
3,CN(C)C(CCOc1cccc2ccccc12)c1ccccc1 (stereo not given),inactive
4,Cc1nc(Nc2n[nH]c3c2CN(C(=O)NC(CN(C)C)c2ccccc2)C3(C)C)c2sccc2n1 (stereo not given),3.06 µM (active)
5,CN(C)CC/C=C1\c2ccccc2COc2ccccc21,inactive
6,Cc1cc(C(C)Nc2ccccc2C(=O)O)c2nc(N3CCOCC3)cc(=O)n2c1 (stereo not given),6.85 µM (active)
7,O=C(CCCCCCC(=O)Nc1ccccc1)NO,12.2 µM (active)
8,CN1CCN(c2cccc(Nc3nc4c(-c5ccc(S(C)(=O)=O)cc5)cccn4n3)c2)CC1,inactive
9,COc1ccc(-c2ccc3c(N4CCOCC4C)nc(N4CCOCC4C)nc3n2)cc1CO (stereo not given),inactive
10,OC[C@H]1O[C@@H](n2cnc3c(=S)nc[nH]c32)[C@H](O)[C@@H]1O,4.85 µM (active)
11,CN[C@@H](C)C(=O)N[C@H]1CN(C(=O)CC(C)C)CC[C@H]2CC[C@@H](C(=O)NC(c3ccccc3)c3ccccc3)N2C1=O,inactive
12,CCOc1cc2ncc(C#N)c(Nc3ccc(F)c(Cl)c3)c2cc1NC(=O)/C=C/CN(C)C,8.63 µM (active)
13,Cc1cc(Nc2nc(N[C@@H](C)c3ccc(F)cc3)c(C#N)cc2F)n[nH]1,13.7 µM (active)
14,CCC1=CC2CN(C1)Cc1c([nH]c3ccccc13)[C@@](C(=O)OC)(c1cc3c(cc1OC)N(C)[C@H]1[C@@](O)(C(=O)OC)[C@H](OC(C)=O)[C@]4(CC)C=CCN5CC[C@]31[C@@H]54)C2 (stereo not given in full),inactive
15,Cc1cc(CN2CCN(c3c(Br)cnc4nc(-c5ccc(N6CCN(C)CC6)cc5)[nH]c34)CC2)no1,27.3 µM (active)
16,CCN(CC)CCOc1ccc(/C(=C(\Cl)c2ccccc2)c2ccccc2)cc1,112 µM (active)
17,COc1c(C)c2c(c(O)c1C/C=C(\C)CCC(=O)O)C(=O)OC2,inactive
18,COc1ccc2cc3[n+](cc2c1OC)CCc1cc2c(cc1-3)OCO2,10.9 µM (active)
19,O=C(/C=C/c1cccc(S(=O)(=O)Nc2ccccc2)c1)NO,4.73 µM (active)
20,C=CC(=O)Nc1cc2c(Nc3ccc(F)c(Cl)c3)ncnc2cc1OCCCN1CCOCC1,27.3 µM (active)
